# Reference: PubChem BioAssay (Tox21)
# Values without a mark were called inactive. Inconclusive results are not listed. Where a call stands in place of a potency, no number is given. Active and inactive are the calls of the source. Unless noted, the call rests on the fitted dose curve. Square brackets hold non-standard residues; d marks the D form. Peptide text beside a SMILES is read from it. * marks the point of attachment. Sta = CC(C)C[C@H](N)[C@@H](O)CC(=O)O; pGlu = O=C1CC[C@@H](C(=O)O)N1; Isovaleryl = CC(C)CC(=O)*
# Experiments:
# [1] = molecular target: KiSS-1 receptor (Homo sapiens) (UniProt Q969F8); assay: Human kisspeptin (KISS1R) small molecule agonists, calcium flux assay in KISS1R-HEK293 cells (AID 1920064; active means well fitted activation curve with a large enough effect in the repeat runs)
# How it was run: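 Agonist mode: intracellular calcium rise tracked at 1 s intervals over 3 min (480/540 nm) immediately after compound addition to dye-loaded KISS1R-HEK293 stable cells. Each compound tested at 15 concentrations in triplicate.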
# [2] = G protein-coupled receptor (GPCR) small molecule agonists, calcium flux assay: HEK293 wild type cell line counter screen (AID 1920065); further: potency means the concentration at half of the fitted maximal effect
# How it was run: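 Calcium flux counter screen: compound added in agonist mode at 15 concentrations in triplicate to dye-loaded parental HEK293 cells. Fluorescence (480/540) read kinetically for 3 min; ATP served as positive control.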
# [3] = p53 small molecule agonists, cell-based qHTS assay with human liver microsomes (AID 1963577)
# How it was run: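 Cells carrying a p53-responsive bla reporter were rested 5 h (37 C, 5% CO2) before compound transfer. Human liver microsomes plus NADPH, 0.5 mg/mL final apiece, supplied metabolism during the 16 h 37 C exposure.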
# [4] = p53 small molecule agonists, cell-based qHTS assay with rat liver microsomes (AID 1963578)
# How it was run: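 Fluorescence from a beta-lactamase reporter under a p53 response element was measured after cells had been incubated 16 h at 37 C with test compound and rat liver microsomes plus NADPH (0.5 mg/mL final each).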
# [5] = p53 small molecule agonists, cell-based qHTS assay with human liver microsomes: qHTS cell viability counter screen (AID 1963579); further: nearly all actives have a fitted effect of over 45% in size; further: potency means the concentration at half of the fitted maximal effect
# How it was run: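 Seed p53RE-bla cells at 4,000 per well; incubate 5 h at 37 C; add compound, human liver microsomes and NADPH; incubate 16 h at 37 C; add CellTiter-Glo; after 30 min at room temperature, read luminescence.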
# [6] = p53 small molecule agonists, cell-based qHTS assay with rat liver microsomes: qHTS cell viability counter screen (AID 1963580); further: nearly all actives have a fitted effect of over 45% in size
# How it was run: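 Cytotoxicity counter screen: intracellular ATP read by CellTiter-Glo luminescence in the p53 reporter wells. HCT-116 p53RE-bla cells were treated for 16 h at 37 C alongside rat liver microsomes and NADPH, each 0.5 mg/mL final.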
# [7] = p53 small molecule agonists, cell-based qHTS assay: qHTS cell viability counter screen (AID 1963581); further: nearly all actives have a fitted effect of over 45% in size
# How it was run: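 Counter screen read by CellTiter-Glo luminescence (ATP content, 30 min at room temperature), run in the same wells as the beta-lactamase reporter read. HCT-116 p53RE-bla cells saw compounds for 16 h at 37 C.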
# [8] = molecular target: 5-hydroxytryptamine receptor 2A (Homo sapiens) (UniProt P28223); assay: 5-hydroxytryptamine receptor 2A (HTR2A) small molecule antagonists, cell-based qHTS assay (AID 1963586); further: nearly all actives have a fitted effect of over 45% in size
# How it was run: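 CHO cells stably expressing human HTR2A were plated for 18 h at 37 C, then loaded with calcium dye for 1 h. Compounds were preincubated 5 min at room temperature before DOI (4 nM solution) was added. Kinetic fluorescence was read for 3 min.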
# [9] = molecular target: 5-hydroxytryptamine receptor 2A (Homo sapiens) (UniProt P28223); assay: 5-hydroxytryptamine receptor 2A (HTR2A) small molecule agonists, cell-based qHTS assay (AID 1963587); further: nearly all actives have a fitted effect of over 30% in size; further: potency means the concentration at half of the fitted maximal effect
# How it was run: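 Kinetic calcium-flux fluorescence (2 min, 1 sec intervals) after compound addition in agonist mode. HTR2A-CHO cells were cultured 18 h, then dye-loaded 1 h at 37 C.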
# [10] = molecular target: Muscarinic acetylcholine receptor M1 (Homo sapiens) (UniProt P11229); assay: Cholinergic receptor muscarinic 1 (CHRM1) small molecule antagonists, cell-based qHTS assay (AID 1963588); further: nearly all actives have a fitted effect of over 40% in size; further: potency means the concentration at half of the fitted maximal effect
# How it was run: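 Compounds were tested at 15 concentrations in three independent runs. Dye-loaded CHRM1-CHO cells were exposed 5 min at room temperature before stimulation by acetylcholine added at 50nM. Intracellular calcium was read kinetically on FDSS for 3 min.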
# [11] = molecular target: Muscarinic acetylcholine receptor M1 (Homo sapiens) (UniProt P11229); assay: Cholinergic receptor muscarinic 1 (CHRM1) small molecule agonists, cell-based qHTS assay (AID 1963589); further: nearly all actives have a fitted effect of over 35% in size; further: potency means the concentration at half of the fitted maximal effect
# How it was run: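 Agonist-mode calcium-flux screen: compounds at 15 concentrations, three independent runs, were pin-transferred onto dye-loaded human CHRM1-CHO cells. Fluorescence was then recorded kinetically every second over minutes.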
# [12] = cAMP Responsive Elements (CRE) small molecule agonists, cell-based qHTS assay (AID 1963590)
# How it was run: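 Agonist mode: compound added to CRE-bla HEK 293T cells (2,000/well, 18 h after plating) for 3 h at 37 C/5% CO2. Reporter activity detected via FRET beta-lactamase substrate, 2 h room-temperature loading.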
# [13] = cAMP Responsive Elements (CRE) small molecule antagonists, cell-based qHTS assay (AID 1963591; active means well fitted inhibition curve with a large enough effect in the signal ratio in the repeat runs, not every such curve was filed as active; the % refers to the signal ratio)
# How it was run: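 Antagonist mode: compounds are added alongside the adenylyl cyclase activator NKH477 (0.25 uM final) to CRE-bla HEK293T cells for 3 h. LiveBLAzer FRET substrate, 2 h at room temperature, reports bla expression.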
# [14] = molecular target: Beta-2 adrenergic receptor (Homo sapiens) (UniProt P07550); assay: Adrenergic beta2 receptor (ADRB2) small molecule antagonists, cell-based qHTS assay (AID 1963592); further: series mostly up to about 92 µM; nearly all actives have a fitted effect of over 50% in size
# How it was run: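 Assay format: CHO-ADRB2 cells, 18-20hr seeding at 37C/5% CO2, then compound plus 1nM isoproterenol agonist mix for 0.5hr RT. Homogeneous time-resolved fluorescence cAMP detection after 1hr, expressed as 665/615 nm ratio.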
# [15] = molecular target: Beta-2 adrenergic receptor (Homo sapiens) (UniProt P07550); assay: Adrenergic beta2 receptor (ADRB2) small molecule agonists, cell-based qHTS assay (AID 1963593);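 further: CHO cells stably overexpressing human ADRB2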
# How it was run: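 CHO cells stably over-expressing ADRB2 were plated overnight at 37C, then dosed with compounds plus a stimulation mix containing 100uM IBMX and 25uM Ro-20-1724 for 0.5hr at room temperature. cAMP was measured by HTRF competition, 1hr.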
# [16] = molecular target: D(2) dopamine receptor (Homo sapiens) (UniProt P14416); assay: Dopamine D2 receptor (DRD2) small molecule agonists, cell-based qHTS assay (AID 1963594); further: nearly all actives have a fitted effect of over 35% in size; further: potency means the concentration at half of the fitted maximal effect
# How it was run: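 cAMP accumulation in DRD2-HEK293 cells measured by HTRF after 1 h detection; compounds added 10 min before NKH477 (200nM […]) forskolin-analogue stimulation, 30 min at room temperature, with Ro20-1724 present at 0.1 mM final.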
# [17] = molecular target: D(2) dopamine receptor (Homo sapiens) (UniProt P14416); assay: Dopamine D2 receptor (DRD2) small molecule antagonists, cell-based qHTS assay (AID 1963595; active means well fitted inhibition curve with a large enough effect in the signal ratio in the repeat runs, with a control signal flat; the % refers to the signal ratio; further: potency means the concentration at half of the fitted maximal effect)
# How it was run: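 Stable D2 receptor HEK293 line, 24 h after seeding. Compound preincubated 10 min, then quinpirole (12 nM) with forskolin analogue NKH477 (200 nM), 30 min, room temperature. Detection by time-resolved FRET of cAMP.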
# [18] = molecular target: Gonadotropin-releasing hormone receptor (Homo sapiens) (UniProt P30968); assay: Human gonadotropin-releasing hormone receptor (GnRHR) small molecule agonists, calcium flux assay in GnRHR-HEK293 cells (AID 1920063); further: nearly all actives have a fitted effect of over 35% in size; further: potency means the concentration at half of the fitted maximal effect
# How it was run: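 Agonist mode: compounds at 15 concentrations, in triplicate, went onto calcium dye-loaded GnRHR-HEK293 cells. Intracellular calcium was then followed as 480/540 nm fluorescence at 1 s intervals over 3 min.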
# [19] = p53 small molecule agonists, cell-based qHTS assay (AID 1963582; active means well fitted activation curve with a large enough effect in the signal ratio in the repeat runs, not every such curve was filed as active; the % refers to the signal ratio)
# How it was run: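 Read-out is beta-lactamase FRET fluorescence after 2 h at room temperature with LiveBLAzer B/G substrate. p53 response element-bla cells were treated 16 h at 37 C with compounds in DMSO, added 5 h after seeding.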
# Sequence of D(2) dopamine receptor (Homo sapiens) (P14416 whole entry, looked up): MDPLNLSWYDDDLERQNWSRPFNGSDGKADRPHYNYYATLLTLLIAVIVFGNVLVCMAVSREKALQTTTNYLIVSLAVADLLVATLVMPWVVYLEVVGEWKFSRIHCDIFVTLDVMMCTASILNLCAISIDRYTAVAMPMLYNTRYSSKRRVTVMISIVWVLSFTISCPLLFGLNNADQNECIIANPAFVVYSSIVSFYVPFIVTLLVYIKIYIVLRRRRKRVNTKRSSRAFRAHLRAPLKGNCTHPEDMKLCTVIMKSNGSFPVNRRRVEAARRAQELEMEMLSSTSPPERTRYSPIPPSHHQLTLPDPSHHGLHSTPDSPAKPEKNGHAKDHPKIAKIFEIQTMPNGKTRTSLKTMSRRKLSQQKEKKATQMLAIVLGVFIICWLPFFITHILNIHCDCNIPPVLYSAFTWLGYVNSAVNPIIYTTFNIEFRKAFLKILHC
# Sequence of Gonadotropin-releasing hormone receptor (Homo sapiens) (P30968 whole entry, looked up): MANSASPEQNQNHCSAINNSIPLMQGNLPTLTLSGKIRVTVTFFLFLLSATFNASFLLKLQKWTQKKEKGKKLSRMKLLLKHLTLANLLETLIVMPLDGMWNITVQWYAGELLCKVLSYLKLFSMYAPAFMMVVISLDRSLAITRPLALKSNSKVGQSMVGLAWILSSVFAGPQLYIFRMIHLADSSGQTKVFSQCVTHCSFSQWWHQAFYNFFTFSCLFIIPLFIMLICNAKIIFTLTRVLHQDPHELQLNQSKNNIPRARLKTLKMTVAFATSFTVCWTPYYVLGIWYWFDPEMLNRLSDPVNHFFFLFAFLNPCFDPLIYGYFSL
# Sequence of 5-hydroxytryptamine receptor 2A (Homo sapiens) (P28223 whole entry, looked up): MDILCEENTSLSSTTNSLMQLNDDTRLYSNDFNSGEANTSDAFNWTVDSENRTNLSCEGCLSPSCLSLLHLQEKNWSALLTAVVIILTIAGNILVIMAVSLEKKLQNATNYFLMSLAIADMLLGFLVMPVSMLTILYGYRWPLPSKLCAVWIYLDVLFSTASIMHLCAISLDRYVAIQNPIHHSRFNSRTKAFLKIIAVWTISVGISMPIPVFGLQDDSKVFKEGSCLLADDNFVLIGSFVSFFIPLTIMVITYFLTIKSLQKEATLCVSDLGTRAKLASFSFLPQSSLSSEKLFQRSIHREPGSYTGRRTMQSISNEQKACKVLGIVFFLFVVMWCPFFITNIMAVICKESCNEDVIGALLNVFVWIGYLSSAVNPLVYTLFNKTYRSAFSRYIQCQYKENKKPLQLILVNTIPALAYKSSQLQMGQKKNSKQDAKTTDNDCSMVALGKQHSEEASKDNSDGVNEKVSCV
# Sequence of Beta-2 adrenergic receptor (Homo sapiens) (P07550 whole entry, looked up): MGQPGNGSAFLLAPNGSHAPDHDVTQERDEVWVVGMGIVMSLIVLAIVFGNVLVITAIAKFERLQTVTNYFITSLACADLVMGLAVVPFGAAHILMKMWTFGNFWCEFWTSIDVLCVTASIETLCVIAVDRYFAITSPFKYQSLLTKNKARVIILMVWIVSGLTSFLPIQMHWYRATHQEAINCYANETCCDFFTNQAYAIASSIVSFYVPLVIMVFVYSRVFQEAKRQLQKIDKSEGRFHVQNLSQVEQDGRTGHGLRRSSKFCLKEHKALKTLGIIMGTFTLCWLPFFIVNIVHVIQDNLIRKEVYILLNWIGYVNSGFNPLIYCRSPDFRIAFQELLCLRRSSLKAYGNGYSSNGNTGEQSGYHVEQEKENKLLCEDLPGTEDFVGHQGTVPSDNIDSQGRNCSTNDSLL
# Sequence of Muscarinic acetylcholine receptor M1 (Homo sapiens) (P11229 whole entry, looked up): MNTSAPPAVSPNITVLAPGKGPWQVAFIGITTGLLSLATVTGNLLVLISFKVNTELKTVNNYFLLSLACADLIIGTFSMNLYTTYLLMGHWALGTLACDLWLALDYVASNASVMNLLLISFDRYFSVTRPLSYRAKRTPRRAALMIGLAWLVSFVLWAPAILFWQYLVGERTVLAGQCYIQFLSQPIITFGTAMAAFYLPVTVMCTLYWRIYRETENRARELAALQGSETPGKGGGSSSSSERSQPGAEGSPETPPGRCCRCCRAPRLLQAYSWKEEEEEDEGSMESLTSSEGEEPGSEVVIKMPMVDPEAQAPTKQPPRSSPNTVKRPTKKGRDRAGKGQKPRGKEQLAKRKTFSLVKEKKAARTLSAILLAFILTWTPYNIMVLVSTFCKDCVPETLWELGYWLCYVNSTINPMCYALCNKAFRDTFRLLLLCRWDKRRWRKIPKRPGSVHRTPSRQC
# Sequence of KiSS-1 receptor (Homo sapiens) (Q969F8 whole entry, looked up): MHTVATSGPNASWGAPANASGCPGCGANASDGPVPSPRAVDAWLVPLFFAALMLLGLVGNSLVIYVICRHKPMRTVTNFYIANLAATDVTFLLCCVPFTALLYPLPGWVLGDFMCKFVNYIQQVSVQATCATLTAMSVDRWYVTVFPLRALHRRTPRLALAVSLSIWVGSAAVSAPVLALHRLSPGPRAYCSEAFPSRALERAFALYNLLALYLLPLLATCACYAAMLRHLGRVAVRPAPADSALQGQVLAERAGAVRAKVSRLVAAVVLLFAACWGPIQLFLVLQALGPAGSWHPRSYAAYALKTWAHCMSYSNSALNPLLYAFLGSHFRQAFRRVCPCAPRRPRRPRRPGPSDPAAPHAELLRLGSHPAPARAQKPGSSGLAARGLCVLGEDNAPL
compound,measurement,setting,value
COC(=O)c1cc(Oc2ccc(Cl)cc2Cl)ccc1[N+](=O)[O-],Potency,[1],inactive
same,Potency,[2],inactive
same,Potency,[3],inactive
same,Potency,[4],inactive
same,Potency,[5],inactive
same,Potency,[6],inactive
same,Potency,[7],inactive
same,Potency,[8],inactive
same,Potency,[9],inactive
same,Potency,[10],0.0375 µM (active)
same,Potency,[11],inactive
same,Potency,[12],inactive
same,Potency,[13],inactive
same,Potency,[14],inactive
same,Potency,[15],inactive
same,Potency,[16],inactive
same,Potency,[17],inactive
Cc1cc(=O)[nH]o1,Potency,[18],inactive
same,Potency,[1],inactive
same,Potency,[4],inactive
same,Potency,[5],inactive
same,Potency,[6],inactive
same,Potency,[7],inactive
same,Potency,[19],inactive
same,Potency,[8],inactive
same,Potency,[9],inactive
same,Potency,[10],inactive
same,Potency,[11],inactive
same,Potency,[12],inactive
same,Potency,[13],inactive
same,Potency,[14],inactive
same,Potency,[15],inactive
same,Potency,[16],inactive
O=S1(=O)OCC2C(CO1)C1(Cl)C(Cl)=C(Cl)C2(Cl)C1(Cl)Cl (stereo not drawn),Potency,[1],inactive
same,Potency,[2],inactive
same,Potency,[4],inactive
same,Potency,[5],inactive
same,Potency,[6],inactive
same,Potency,[8],inactive
same,Potency,[9],inactive
same,Potency,[10],inactive
same,Potency,[11],inactive
same,Potency,[15],inactive
same,Potency,[16],inactive
same,Potency,[17],inactive
C[CH2][Hg][N]1C(=O)C2C(C1=O)C1(Cl)C(Cl)=C(Cl)C2(Cl)C1(Cl)Cl (stereo not drawn),activation,[1],13.3% [at 15.8 µM]
same,activation,[2],-0.0279% [at 11.8 µM]
same,activation,[4],-6.79% [at 13.6 µM]
same,"activity, negative = inhibition",[8],14.2% [at 12.7 µM]
same,Potency,[9],10.4 µM (active)
same,"activity, negative = inhibition",[10],-14.4% [at 12.6 µM]
same,"activity change, negative = inhibition",[14],-18.8% [at 19 µM]
CC(=O)O.CC(=O)O.CC(=O)O.CC(=O)O.CC(=O)O.CC(=O)O.CC(=O)O.O.O.[Cr].[Cr].[Cr],Potency,[18],inactive
same,Potency,[2],inactive
same,Potency,[5],inactive
same,Potency,[6],inactive
same,Potency,[7],inactive
same,Potency,[8],inactive
same,Potency,[10],inactive
same,Potency,[11],inactive
same,Potency,[12],inactive
same,Potency,[13],inactive
same,Potency,[14],inactive
same,Potency,[15],inactive
same,Potency,[16],inactive
same,Potency,[17],inactive
NC(=O)CC[C@@H]1NC(=O)[C@H](Cc2ccccc2)NC(=O)[C@H](Cc2ccc(O)cc2)NC(=O)CCSSC[C@@H](C(=O)N2CCC[C@H]2C(=O)N[C@@H](CCCN=C(N)N)C(=O)NCC(N)=O)NC(=O)[C@H](CC(N)=O)NC1=O,Potency,[9],inactive
same,Potency,[11],inactive
CC(C)CC(=O)N[C@H](C(=O)N[C@H](C(=O)N[C@@H](CC(C)C)[C@@H](O)CC(=O)N[C@@H](C)C(=O)N[C@@H](CC(C)C)[C@@H](O)CC(=O)O)C(C)C)C(C)C (Isovaleryl-VV[Sta]A[Sta]-OH),Potency,[8],inactive
same,Potency,[9],inactive
same,Potency,[10],inactive
same,Potency,[11],inactive
O=S(=O)(O)c1cc(O)ccc1O,Potency,[7],inactive
CCNC(=O)[C@@H]1CCCN1C(=O)[C@H](CCCN=C(N)N)NC(=O)[C@H](CC(C)C)NC(=O)CNC(=O)[C@H](Cc1ccc(O)cc1)NC(=O)[C@H](CO)NC(=O)[C@H](Cc1c[nH]c2ccccc12)NC(=O)[C@H](Cc1cnc[nH]1)NC(=O)[C@@H]1CCC(=O)N1 ([pGlu]HWSYGLRP-NHEt),Potency,[8],inactive
same,Potency,[9],inactive
same,Potency,[11],inactive
Oc1ccc([C@H]2CNCc3c2ccc(O)c3O)cc1O,Potency,[1],inactive
same,Potency,[2],inactive
same,Potency,[5],inactive
same,Potency,[6],inactive
same,Potency,[7],inactive
same,Potency,[9],9.52 µM (active)
same,Potency,[10],inactive
same,Potency,[11],inactive
same,Potency,[12],inactive
same,Potency,[13],inactive
same,Potency,[16],17.4 µM (active)
same,Potency,[17],inactive
Cc1ccc(O)cc1C,Potency,[8],inactive
same,Potency,[9],inactive
same,Potency,[10],inactive
same,Potency,[11],inactive
same,Potency,[14],inactive
same,Potency,[16],inactive
same,Potency,[17],inactive
CN(C)CCCCCCN(C)C,Potency,[3],inactive
same,Potency,[4],inactive
same,Potency,[5],inactive
same,Potency,[6],inactive
same,Potency,[7],inactive
same,Potency,[19],inactive
CCCN(CCC)c1c([N+](=O)[O-])cc(C(F)(F)F)cc1[N+](=O)[O-],Potency,[1],inactive
same,Potency,[2],inactive
same,Potency,[5],inactive
same,Potency,[6],inactive
same,Potency,[7],inactive
same,Potency,[8],inactive
same,Potency,[9],inactive
same,Potency,[10],inactive
same,Potency,[11],inactive
same,Potency,[12],inactive
same,Potency,[13],inactive
same,Potency,[14],inactive
same,Potency,[15],inactive
same,Potency,[16],inactive
same,Potency,[17],inactive
O=C(O)/C=C\C(=O)O,Potency,[3],inactive
same,Potency,[4],inactive
same,Potency,[5],inactive
same,Potency,[6],inactive
same,Potency,[7],inactive
same,Potency,[19],inactive
Clc1cc(C(Cl)(Cl)Cl)cnc1Cl,Potency,[18],inactive
same,Potency,[2],inactive
same,Potency,[4],inactive
same,Potency,[5],inactive
same,Potency,[6],inactive
same,Potency,[7],inactive
same,Potency,[19],inactive
same,Potency,[8],inactive
same,Potency,[10],inactive
same,Potency,[11],inactive
same,Potency,[12],inactive
same,Potency,[13],inactive
same,Potency,[14],inactive
same,Potency,[16],inactive
same,Potency,[17],inactive
CSCC[C@H](NC(=O)[C@H](Cc1c[nH]c2ccccc12)NC(=O)CCNC(=O)OC(C)(C)C)C(=O)N[C@@H](CC(=O)O)C(=O)N[C@@H](Cc1ccccc1)C(N)=O,Potency,[8],inactive
same,Potency,[9],inactive
same,Potency,[11],inactive
O=[N+]([O-])c1ccccc1Cl,Potency,[8],inactive
same,Potency,[9],inactive
same,Potency,[10],inactive
same,Potency,[11],inactive
same,Potency,[14],inactive
same,Potency,[15],inactive
same,Potency,[16],inactive
same,Potency,[17],inactive
Cc1ccc(N(SC(F)(Cl)Cl)S(=O)(=O)N(C)C)cc1,Potency,[18],34.7 µM (active)
same,Potency,[2],38.9 µM (active)
same,Potency,[3],inactive
same,Potency,[4],inactive
same,Potency,[5],16.2 µM (active)
same,Potency,[7],inactive
same,Potency,[19],inactive
same,Potency,[9],49 µM (active)
same,Potency,[11],49 µM (active)
same,Potency,[17],3.06 µM (active)
